Drawing on PubChem BioAssay, this text covers composite z-score, z-score and composite Z-score for 5 compounds.

In assay [1] the test system is Human papillomavirus type 1a protein E7 (residues 44-93). Put plainly: HPV1a E7 fragment binders on microarrays, primary screen, biochemical, small-molecule microarray, residues 44-93, 635 nm fluorescence (AID 1108).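 Further: E7 fragment applied at 1 µg/mL in TBST for 1 h at 4 C; score combines spot fluorescence with its signal to noise ratio.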 The note with it: small-molecule microarray binding, fluorescence 635 nm; higher = more signal.
A short description of assay [2]: modulators of HCV replicon luciferase signal, primary screen, HCV replication inhibitor project, Huh7 cells, luciferase reporter (AID 1109).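 Further: huh7 hepatoma cells harbouring a luciferase neomycin HCV replicon reporter; luciferase luminescence as measure of HCV replicon replication; test concentration not given here.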 The note with it: 48 h, higher = more signal. On the technique in general: A replicon is a self-replicating genome or part of one, used to study replication in cells.
Assay [3] has as its target Left-right determination factor 2 (Homo sapiens) (UniProt O00292). Nature of the assay: LEFTY2 binders on small-molecule microarrays, primary screen, biochemical, small-molecule microarray, 635 nm fluorescence scan (AID 1110). The note with it: LEFTY2 binding, higher = more signal.
Assay [4] deals with Calmodulin-1 (Homo sapiens) (UniProt P0DP23). Nature of the assay: CALM1 binders on microarrays, EGTA buffer, profiling panel, biochemical, small-molecule microarray, Cy5-labelled CALM1 (AID 1111).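 Further: labelled calmodulin applied in Tris saline Tween buffer holding calcium plus EGTA and DTT.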 The following applies: Cy5-CALM1 binding fluorescence, higher = more signal.
Assay [5] has the same target. Put plainly: calcium-bound CALM1 binders on microarrays, profiling panel, artefact control for SMM control-protein annotation, biochemical, small-molecule microarray, Cy5-labelled CALM1, plus calcium (AID 1112).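 Further: score merges spot fluorescence with signal to noise from triplicate slides.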 The following applies: Cy5-CALM1 binding fluorescence, higher = more signal.
A short description of assay [6]: small-molecule microarray binders of probe aWnt5a, primary screen, biochemical, biotinylated probe, 635/667 nm fluorescence (AID 1113).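 Further: score merges 667 nm fluorescence intensity with signal-to-noise per printed feature.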 The note with it: higher = more signal.
Assay [7] in a line: small-molecule microarray binders of probe aShh, primary screen, biochemical, biotinylated probe, 635/667 nm fluorescence (AID 1114).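 Further: probe is biotin-labelled aShh protein from a stem cell growth factor screen; measures binding of labelled protein to compounds printed on the slide; score merges feature fluorescence at 667 nm with signal-to-noise.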 The following applies: higher = more signal.
A short description of assay [8]: small-molecule microarray binders of probe aNog, primary screen, biochemical, biotinylated probe, 635/667 nm fluorescence (AID 1115).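 Further: probe is biotinylated aNog protein used at 0.15 µg/mL for 1 h at 4 C; z-score combines 667 nm fluorescence of each spot with its signal to noise.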 The note with it: higher = more signal.
The target of assay [9] is Torsin-1A-interacting protein 1 (Homo sapiens) (UniProt Q5JTV8). Put plainly: LAP1 binders from COS7 cell lysate, primary screen, small-molecule microarray, 635/667 nm fluorescence (AID 1116). The note with it: COS7-hLAP1 lysate binding, 635 nm fluorescence, higher = more signal.
Sequence of Torsin-1A-interacting protein 1 (Homo sapiens) (Q5JTV8 whole entry, looked up): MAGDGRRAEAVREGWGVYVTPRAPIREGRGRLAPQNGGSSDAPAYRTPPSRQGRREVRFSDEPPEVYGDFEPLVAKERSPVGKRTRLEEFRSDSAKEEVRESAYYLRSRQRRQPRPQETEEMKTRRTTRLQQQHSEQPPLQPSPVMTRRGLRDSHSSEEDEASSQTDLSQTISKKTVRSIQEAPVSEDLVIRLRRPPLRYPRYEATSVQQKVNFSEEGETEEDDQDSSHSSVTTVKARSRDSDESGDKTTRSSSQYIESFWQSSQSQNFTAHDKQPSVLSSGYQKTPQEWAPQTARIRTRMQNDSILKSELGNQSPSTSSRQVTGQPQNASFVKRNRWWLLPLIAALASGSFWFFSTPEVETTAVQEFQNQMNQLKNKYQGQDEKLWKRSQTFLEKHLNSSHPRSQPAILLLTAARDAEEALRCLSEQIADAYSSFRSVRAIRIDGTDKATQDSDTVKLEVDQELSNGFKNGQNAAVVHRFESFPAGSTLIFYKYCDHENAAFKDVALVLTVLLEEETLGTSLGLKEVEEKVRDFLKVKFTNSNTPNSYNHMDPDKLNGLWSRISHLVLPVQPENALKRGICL
Assay [10] deals with Alpha-bungarotoxin (Bungarus multicinctus) (UniProt P60615). Put plainly: alpha-bungarotoxin binders on microarray, profiling panel, artefact control for SMM control protein annotation, biochemical, small-molecule microarray, Alexa647 label, 635/667 nm fluorescence (AID 1117). The note with it: alpha-BTX-A647 binding fluorescence, higher = more signal.
Sequence of Alpha-bungarotoxin (Bungarus multicinctus) (P60615 whole entry, looked up): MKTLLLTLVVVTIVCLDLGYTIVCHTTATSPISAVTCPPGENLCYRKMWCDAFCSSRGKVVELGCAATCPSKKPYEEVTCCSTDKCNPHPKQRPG
For assay [11], the target named is Albumin (Bos taurus) (UniProt P02769). Put plainly: bovine serum albumin binders on microarray, profiling panel, artefact control for SMM control protein annotation, biochemical, small-molecule microarray, Alexa647 label, 635/667 nm fluorescence (AID 1118).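 Further: score merges 667 nm emission intensity and signal-to-noise per printed compound spot.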 The note with it: BSA-A647 binding, fluorescence 635 nm, higher = more signal.
Sequence of Albumin (Bos taurus) (P02769 whole entry, looked up): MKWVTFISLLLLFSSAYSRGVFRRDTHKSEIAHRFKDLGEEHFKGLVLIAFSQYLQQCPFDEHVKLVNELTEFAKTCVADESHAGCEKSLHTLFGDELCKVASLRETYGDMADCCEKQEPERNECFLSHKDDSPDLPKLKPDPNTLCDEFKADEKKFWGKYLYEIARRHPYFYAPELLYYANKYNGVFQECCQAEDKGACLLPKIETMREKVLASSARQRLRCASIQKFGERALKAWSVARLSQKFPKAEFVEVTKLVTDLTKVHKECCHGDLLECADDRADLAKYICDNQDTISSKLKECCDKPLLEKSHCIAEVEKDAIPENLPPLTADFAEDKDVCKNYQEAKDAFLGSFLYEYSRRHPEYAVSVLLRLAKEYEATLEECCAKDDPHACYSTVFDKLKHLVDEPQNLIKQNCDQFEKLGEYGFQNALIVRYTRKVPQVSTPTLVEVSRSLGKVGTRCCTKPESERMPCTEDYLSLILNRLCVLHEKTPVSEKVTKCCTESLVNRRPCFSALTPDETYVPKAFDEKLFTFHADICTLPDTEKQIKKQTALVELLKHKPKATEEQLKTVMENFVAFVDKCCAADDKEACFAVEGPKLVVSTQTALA
Assay [12] is described as follows: small-molecule microarray binders of probe aXIP, primary screen, biochemical, NeuroSMM set, 635/667 nm fluorescence (AID 1119).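 Further: probe is the protein aXip251-270 applied at 1 µg/mL to compound-printed slides; binding of probe to printed compounds measured as 667 nm fluorescence plus signal to noise.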 The note with it: higher = more signal, called active from +8 up or from −8 down.
Assay [13] in a line: small-molecule binders of probe aNOTCH3, primary screen, biochemical, small-molecule microarray, 635/667 nm fluorescence (AID 1120).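 Further: probe is a biotin-tagged antibody raised against NOTCH3 rather than NOTCH3 protein; score merges spot fluorescence near 667 nm with spot signal to noise.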 The following applies: higher = more signal.
Assay [14] in a line: small-molecule binders of probe aNOTCH2, primary screen, biochemical, small-molecule microarray, 635/667 nm fluorescence (AID 1121).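 Further: score merges feature fluorescence read at 667 nm with its signal to noise.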 The note with it: higher = more signal.
For assay [15], the target named is Carbonic anhydrase 2 (Homo sapiens) (UniProt P00918). Put plainly: CAII small-molecule binders, profiling panel, biochemical, small-molecule microarray, Alexa647-labelled CAII (AID 1122). The note with it: CAII-A647 binding fluorescence, higher = more signal.
A short description of assay [16]: COS7 lysate on small-molecule microarray, probe aHis, 635 nm (AID 1123).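 Further: z-score combines 667nm fluorescence intensity with signal-to-noise per printed compound spot.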 The note with it: COS7 cell lysate, fluorescence, higher = more signal.
Assay [17] can be described thus: compound binding in COS7 lysate, probe aLAP1, primary screen, cell lysate, small-molecule microarray (AID 1124).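 Further: lysate comes from COS7 cells expressing LAP1 and is applied at 0.3 µg/mL; score merges spot fluorescence near 667 nm with signal-to-noise over triplicate slides.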 The following applies: probe aLAP1, fluorescence, higher = more signal.
Assay [18] concerns Sam68 (KHDRBS1). Nature of the assay: Sam68 small-molecule binders, primary screen, biochemical, small-molecule microarray, 635 nm fluorescence (AID 1125).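 Further: score merges 667 nm channel intensity with signal to noise over triplicate slides.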 The note with it: small-molecule microarray binding, higher = more signal.
Assay [19] deals with Chordin-like protein 2 (CHRDL2). Put plainly: CHRDL2 small-molecule binders, primary screen, biochemical, small-molecule microarray, 635 nm fluorescence (AID 1126).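 Further: printed compound slides probed with Chrdl2 protein at 4 µg/mL for 1 h at 4 C; score merges 667 nm emission intensity with signal to noise over three replicate slides.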 The note with it: small-molecule microarray binding, fluorescence 635 nm; higher = more signal.
Assay [20] addresses Concanavalin-A (Canavalia ensiformis) (UniProt P02866). Nature of the assay: ConA small-molecule binders, primary screen, artefact control for SMM control protein annotation, biochemical, small-molecule microarray, Alexa647 label, 635 nm (AID 1127).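 Further: z combines 667 nm emission intensity with signal-to-noise across three replicate slides.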 The note with it: ConA-A647 binding fluorescence, higher = more signal.

Molecules are shown by their SMILES. Calls of active or inactive are those of the source.

Sequence of Left-right determination factor 2 (Homo sapiens) (O00292 whole entry, looked up): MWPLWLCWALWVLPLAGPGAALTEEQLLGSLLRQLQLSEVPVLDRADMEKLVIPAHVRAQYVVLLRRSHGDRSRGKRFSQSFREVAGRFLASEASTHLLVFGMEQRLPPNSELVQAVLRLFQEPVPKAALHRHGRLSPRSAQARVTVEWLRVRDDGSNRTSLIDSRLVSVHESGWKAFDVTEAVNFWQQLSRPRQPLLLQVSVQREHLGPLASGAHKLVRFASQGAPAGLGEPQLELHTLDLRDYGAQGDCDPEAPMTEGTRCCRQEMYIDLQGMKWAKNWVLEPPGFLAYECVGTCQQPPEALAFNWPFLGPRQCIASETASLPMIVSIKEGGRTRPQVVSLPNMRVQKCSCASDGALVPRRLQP
Sequence of Concanavalin-A (Canavalia ensiformis) (P02866 whole entry, looked up): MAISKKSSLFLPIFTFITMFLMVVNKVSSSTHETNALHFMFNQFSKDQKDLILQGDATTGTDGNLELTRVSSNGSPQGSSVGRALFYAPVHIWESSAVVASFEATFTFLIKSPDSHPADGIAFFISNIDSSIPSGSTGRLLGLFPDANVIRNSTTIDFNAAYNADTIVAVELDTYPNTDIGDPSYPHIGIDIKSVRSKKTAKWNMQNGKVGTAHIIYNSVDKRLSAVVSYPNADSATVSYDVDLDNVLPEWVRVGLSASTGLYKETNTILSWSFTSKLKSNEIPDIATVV

Turning to `C=CC[C@@]1(C(=O)NCCN2CCOCC2)N=C(c2ccc(OCCCO)cc2)O[C@@H]1c1ccccc1`, the composite z-score in assay [1] is 1.46; in [3], 0.902; in [4], -0.0984; in [5], -0.0501; in [6], 0.0873; in [7] it was -0.0093. Moreover, the composite z-score in assay [8] was 1; in assay [9], 1.06; in [10], 0.991; in assay [11] it was 0.262; in [13] it was 0.291; in [14], -0.0907. In addition, the composite z-score in [15] stood at 0.673; in assay [16], 2.52; in [17], 0.871; in assay [18], 1.12; in [19], 1.4; in [20] it was 0.608. The z-score in assay [2] is -1.34. Besides, in assay [12], the composite Z-score was -0.288 (inactive).

Consider `CCOC(=O)C1=CC[C@@H](c2ccc(N(CC)CC)cc2)N(S(=O)(=O)c2ccc(C)cc2)[C@H]1c1ccc([N+](=O)[O-])cc1`, for which the composite z-score in [1] is 1.24; in assay [3] it was -1.76; in assay [4], 0.863; in assay [5], -0.378; in assay [6], -0.0472; in [7], -0.0035. Also, the composite z-score is 0.587 in [8]; 0.923 in [9]; 0.274 in assay [10]; 0.682 in assay [11]; 0.0116 in assay [13]; -0.0097 in assay [14]. For the same compound, the composite z-score in assay [15] is 0.473; in assay [16], -0.507; in assay [17], 0.769; in [18], 0.317; in assay [19], -0.724; in assay [20] it was 0.588. In assay [2], this compound yielded a z-score of -0.83. Besides, the composite Z-score in [12] was 0.38 (inactive).

As for `CC(C)(C)OC(=O)CC[C@]1(C(=O)N2CCCCC2)N=C(c2ccc(OCCCO)cc2)O[C@H]1c1ccccc1CN=[N+]=[N-]`, the composite z-score worked out at 0.804 in assay [1]; 0.888 in assay [3]; 0.958 in assay [4]; 0.566 in assay [5]; 0.0044 in assay [6]; 0.439 in [7]. Moreover, the composite z-score is 0.659 in assay [8]; 2.52 in assay [9]; 0.12 in assay [10]; 0.982 in [11]; 0.516 in assay [13]; 0.381 in assay [14]. Also, the composite z-score was found to be 0.801 in [15]; 2.74 in assay [16]; 0.762 in [17]; 1.3 in [18]; 0.388 in [19]; 1.2 in [20]. In addition, the z-score in assay [2] was -2.03. The composite Z-score in assay [12] is -0.43 (inactive).

With `COC(=O)[C@]1(Cc2ccccc2CN=[N+]=[N-])N=C(c2ccc(OCCCO)cc2)O[C@@H]1c1ccccc1CN=[N+]=[N-]`, the composite z-score in assay [1] is 0.0068; in assay [3], -0.624; in assay [4], -0.11; in [5], -0.271; in assay [6], -0.0346; in [7], 0.246. The composite z-score in assay [8] was 0.589; in assay [9] it was 1.39; in [10], 1.48; in [11] it was -0.204; in assay [13] it was -0.0984; in assay [14] it was -0.0079. Besides, the composite z-score was 0.651 in assay [15]; 1.75 in [16]; 0.838 in [17]; 0.877 in [18]; 0.31 in [19]; 0.951 in assay [20]. For the same compound, the z-score in assay [2] is -2.91. For the same compound, the composite Z-score in assay [12] is -0.206 (inactive).

Regarding `C=CCC(OC(C)=O)[C@@H]1[C@@H](N(Cc2cccc3ccccc23)C(=O)c2ccc(C)cc2)c2cc(OCCCO)ccc2N1C(=O)c1ccc2ccccc2c1` (stereo not given in full), the composite z-score is -0.44 in assay [1]; 0.346 in assay [3]; -0.0236 in assay [4]; -0.0542 in [5]; 0.0229 in assay [6]; -0.0793 in assay [7]. Moreover, the composite z-score in assay [8] was -0.329; in assay [9], 0.139; in [10] it was 0.132; in assay [11], -0.0007; in assay [13], 0.0311; in assay [14], -0.0924. Moreover, the composite z-score is 0.0697 in assay [15]; 0.583 in assay [16]; -0.27 in assay [17]; -0.044 in assay [18]; 0.224 in assay [19]; -0.525 in assay [20]. Besides, in assay [2], the z-score is -0.945. Also, the composite Z-score in assay [12] was 0.0941 (inactive).
